AddAB inh – less growth of phage-infected E. coli with AddAB. inhibition, % at 11.9 µM. E. coli expressing H. pylori AddAB, absorbance growth. AID 435030. 0.29% of 330,000 active; in the data active = inhibition above about 12%
E coli growth-1 – E. coli growth inhibition; OD600 absorbance (no concentration beside the values); 0.21% of 330,000 active; Escherichia coli growth, OD600, 23 h; stronger effect = lower value; AID 1053175;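 active = OD600 absorbance below the run mean of sample wells minus 3.6 SD, in any replicate, cut at about 0.56 in these data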
E coli growth-2 – bacterial growth inhibition, counter-screen for AddAB inhibitors | E. coli V3065 growth, OD600 absorbance, 18 h | inhibition, % at 11.9 µM | 0.27% of 330,000 active | AID 449728;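 active = inhibition above the campaign's mean inhibition across all tested compounds plus 3 SD, cut at about 9.9% in these data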;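 note: uninfected addAB+ strain grown without phage in ampicillin broth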
phage Ecoli inh – E. coli growth loss with phage present; inhibition, % at 11.9 µM; growth absorbance; 0.26% of 360,000 active; AID 651602; in the data active = inhibition above about 11%
Tat transport – inhibitors of E. coli Tat protein transport; inhibition, % at 10 µM; 0.036% of 340,000 active; E. coli MC4100 TorA-mCherry Tat export, fluorescence;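 active = mean replicate inhibition at least 50% and at least half of replicates individually reaching 50%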;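 note: exported cargo escapes ClpAP degradation while cytoplasmic cargo is degraded and loses fluorescence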
Each line names hits and unclear results; the compound was inactive in the other large screens. A selection: hits, their analogues and other compounds. The true share with any hit is near 0.5%.

CC(=O)N1C(C)C=C[C@]1(Cc1ccccc1)C(=O)NCc1cc(F)cc(C(F)(F)F)c1 (some centres not stated)	none (no result: AddAB inh, E coli growth-2, phage Ecoli inh, Tat transport)
CCN(CC)C(=O)c1ccc(/C=C/c2c[nH]c3ccccc23)[n+](C)c1	none
c1ccc(CNc2nc(N3CCN(Cc4ccccc4)CC3)nc3ccccc23)cc1	E coli growth-1 0.484 (no result: Tat transport)
CCc1ncc(C)[nH]1	none (no result: E coli growth-1, Tat transport)
COc1cc(/C=C/C(=O)/C=C(O)/C=C/c2ccc(O)c(OC)c2)ccc1O	E coli growth-2 10.3 (no result: E coli growth-1)
CCCCCCCNC(=O)C1(CC2CC(c3cccc(Br)c3)=NO2)CCNCC1 (configuration not stated)	E coli growth-1 0.0475
CC1OC(Oc2c(-c3ccc(O)c(O)c3)oc3cc(O)cc(O)c3c2=O)C(O)C(O)C1O (configuration not stated)	none (no result: AddAB inh, E coli growth-2, phage Ecoli inh, Tat transport)
CC(=O)Nc1cccc(NC(=O)CSc2ccc(-c3ccccn3)nn2)c1	none
CSC(=C[N+](=O)[O-])Nc1ccc(F)cc1	none (no result: AddAB inh, E coli growth-2, phage Ecoli inh, Tat transport)
O=c1c(O)c(-c2cc(O)c(O)c(O)c2)oc2cc(O)cc(O)c12	E coli growth-2 10 (no result: E coli growth-1)
CCN(CC)c1ccc(C(=C2C=CC(=[N+](CC)CC)C=C2)c2ccc(N(CC)CC)cc2)cc1	Tat transport 51.3 (no result: AddAB inh, E coli growth-2)
Brc1cc(Br)c2nc(-c3cccs3)ccc2c1	none
CC[n+]1c(/C=C/c2c[nH]c3ccccc23)ccc2cc(C)ccc21	E coli growth-1 0.463 (no result: AddAB inh, E coli growth-2)
Oc1ccc(-c2nc(-c3ccc(F)cc3)c(-c3ccncc3)[nH]2)cc1	E coli growth-1 0.32
CCCCCCCN(c1ccccc1)[C@@H]1C[C@H]2CCCC(=O)N3CC[C@@H](C1)[C@@H]23	Tat transport 51 (no result: AddAB inh, E coli growth-1, E coli growth-2)
OCCC1CC(O)C(O)[C@]2(OCc3ccccc32)O1 (some centres not stated)	none (no result: AddAB inh, E coli growth-2, phage Ecoli inh, Tat transport)
CN1C(=O)C2C(C3CC3)N3C(=O)CN(Cc4ccccc4)C(=O)[C@@]3(C)C2C1=O (some centres not stated)	none (no result: AddAB inh, E coli growth-2, phage Ecoli inh, Tat transport)
CCN1C(=c2sc(=C3C(=O)N(c4ccccc4)N=C3C)n(CC)c2=O)C=Cc2ccccc21	none (no result: AddAB inh, E coli growth-2, phage Ecoli inh, Tat transport)
COC(=O)[C@@]12CCCCN1C(c1ccc(SC3CCCCC3)cc1)C1C(=O)N(C)C(=O)C12 (some centres not stated)	none (no result: AddAB inh, E coli growth-2, phage Ecoli inh, Tat transport)
CC(C)(C)C1CCC(=O)N(C(CSc2ccc(Br)cc2)Cc2ccccc2)CC1 (configuration not stated)	none (no result: AddAB inh, E coli growth-2, phage Ecoli inh, Tat transport)
CN(C)C1C(=O)C(C(N)=O)=C(O)[C@@]2(O)C(=O)C3=C(O)c4c(O)ccc(Cl)c4C(O)C3CC12 (some centres not stated)	E coli growth-1 0.063 (no result: AddAB inh, E coli growth-2, phage Ecoli inh, Tat transport)
CC1CN=C(Nc2ccccc2)N1CC1CCCCCC1 (configuration not stated)	none (no result: AddAB inh, E coli growth-2, phage Ecoli inh, Tat transport)
O=C(C1=CC(c2ccccc2)CC(OCCCCO)O1)N1CCN(Cc2ccc3c(c2)OCO3)CC1 (configuration not stated)	none (no result: AddAB inh, E coli growth-2, phage Ecoli inh, Tat transport)
COC(=O)c1ccc(C=NOCC(=O)Nc2cc(F)ccc2F)cc1	E coli growth-1 0.526 (no result: AddAB inh, E coli growth-2, phage Ecoli inh, Tat transport)
O=C(/C=C1\C(=O)Nc2ccccc21)/C=C1\C(=O)Nc2ccccc21	E coli growth-1 0.509 (no result: AddAB inh, E coli growth-2)
CC(O)Cc1cn(C(CCCCN)C(=O)N2CCNCC2)nn1 (configuration not stated)	none (no result: AddAB inh, E coli growth-2, phage Ecoli inh, Tat transport)
CCn1cc(C=NNC(=O)c2csc3ccccc23)c(C)n1	none (no result: AddAB inh, E coli growth-2, phage Ecoli inh, Tat transport)
O=C1C=C(Nc2ccccc2O)c2ccccc2C1=O	E coli growth-1 0.48
CC(CCc1ccccc1)NC(=O)C(Cc1ccccc1)NC(N)=O (configuration not stated)	E coli growth-1 0.53
Cc1cccc(N2C(=O)CS/C2=N\NC(=O)c2ccc(Br)cc2)c1C	E coli growth-2 13 (no result: E coli growth-1)
NC(=NOC(=O)c1ccc(Cl)cc1)c1ncc([N+](=O)[O-])s1	E coli growth-1 0.46 (no result: AddAB inh, E coli growth-2, phage Ecoli inh, Tat transport)
O=C(Nc1ccc(S(=O)(=O)N2CCOCC2)cc1)c1ccc([N+](=O)[O-])o1	none
CC[n+]1c(/C=C2\Sc3ccccc3N2C)ccc2cccc(C)c21	E coli growth-1 0.33 (no result: AddAB inh, E coli growth-2)
O=C(CNS(=O)(=O)c1ccc(Br)s1)NCc1ccccc1	E coli growth-1 0.536
Cc1ccc2c(c1)sc(-c1ccc(N(C)C)cc1)[n+]2C	E coli growth-1 0.32
OC(CNCC(c1ccc(Cl)cc1Cl)c1c[nH]c2ccccc12)c1ccccc1 (configuration not stated)	E coli growth-1 0.45
Cc1ccc(SCCn2nc(C(=O)O)c3ccccc3c2=O)cc1	none
O=C1C2C3C=CC(C4CC34)C2C(=O)N1N=Cc1ccc([N+](=O)[O-])o1 (configuration not stated)	E coli growth-1 0.5 (no result: AddAB inh, E coli growth-2, phage Ecoli inh, Tat transport)
O=C(NCc1ccccc1)c1cccc2c1C(=O)c1ccc(C=Cc3ccccc3)cc1S2(=O)=O	none (no result: AddAB inh, E coli growth-2, phage Ecoli inh, Tat transport)
CC(=NNC(=O)c1cc(-c2cccc(OC(C)C)c2)nc2ccccc12)c1cccnc1	none (no result: AddAB inh, E coli growth-2, phage Ecoli inh, Tat transport)
Cc1ccc(C2C3C(=O)N(c4ccccc4)C(=O)C3[C@]3(C)C(=O)N(Cc4ccc(-c5ccccc5)cc4)CC(=O)N23)o1 (some centres not stated)	none (no result: AddAB inh, E coli growth-2, phage Ecoli inh, Tat transport)
Cc1ccc(Nc2nc(NCc3ccco3)c3ccccc3n2)cc1	E coli growth-1 0.411
CCCC(c1nnnn1CS(=O)(=O)c1ccc(C)cc1)N1CCN(c2ccccc2)CC1 (configuration not stated)	none
Cc1ccc(-c2csc(N=C(N)N)n2)c(C)c1	E coli growth-1 0.438 (no result: Tat transport)
CCn1cc(C(=O)NCC2CCCO2)c(=O)c2cc(F)c(N3CCN(C)CC3)cc21 (configuration not stated)	none
COc1ccc(-c2sc3ccccc3c2-c2ccc(OCCN(C)C)cc2)cc1	E coli growth-1 0.47
O=c1oc2cc(O)ccc2s1	E coli growth-2 10.0 (no result: E coli growth-1)
NC(=O)SCC(=O)Nc1ccc(Cl)cc1	E coli growth-1 0.534
O=C(Nc1ccccc1F)c1ccc([N+](=O)[O-])s1	Tat transport inconclusive
CC(C)(C)[C@]1(O)CCN2CC3c4ccccc4CCc4cccc(c43)C2C1 (some centres not stated)	none (no result: AddAB inh, E coli growth-2, phage Ecoli inh, Tat transport)
CCOc1ccc(Nc2nc(NCC3CCCO3)c3ccccc3n2)cc1 (configuration not stated)	E coli growth-1 0.491
NC(=O)c1cc(C(=O)c2ccc(Cl)cc2Cl)c[nH]1	E coli growth-1 0.5
Cn1c(-c2ccc3c(c2)OCO3)cnc1NCc1ccccc1	none
Cc1noc(-c2ccc(Cl)cc2)c1C(=O)ON=C(N)c1ccc(C(C)(C)C)cc1	none (no result: AddAB inh, E coli growth-2, phage Ecoli inh, Tat transport)
COc1ccc(NC(=O)NNC(=O)c2cc(C3CC3)nc3ccccc23)c(OC)c1	none
CCCCCCCCCCCCCCCCn1cc[n+](CC(C)=O)c1	E coli growth-1 0.0635 (no result: AddAB inh, E coli growth-2, phage Ecoli inh)
CCc1ncc(C)nc1CC	Tat transport 55
O=C(NN=C/C=C\c1ccc([N+](=O)[O-])cc1)c1cccnc1	none (no result: AddAB inh, E coli growth-2, phage Ecoli inh, Tat transport)
N#CC(=NNc1ccc(Cl)cc1)C(N)=S	E coli growth-1 0.45 (no result: AddAB inh, E coli growth-2, phage Ecoli inh, Tat transport)
CC(C(=O)Nc1nc2ccc(F)cc2s1)N1C(=O)C2CC=CCC2C1=O (configuration not stated)	none (no result: AddAB inh, E coli growth-2, phage Ecoli inh, Tat transport)
Cc1cccc2cc(C#N)c(N3CCOCC3)nc12	none
O=C(CSc1ccc(-c2ccccc2)nn1)c1ccccc1	none
COc1ccc(NC(=O)NNC(=O)c2cc3ccccc3cc2O)cc1	E coli growth-2 10
CC(=O)c1cc(Cl)ccc1OCC(=O)NC1CCCC1	none (no result: AddAB inh, E coli growth-2)
CCOc1ccc(CN2C(=O)c3ccccc3C2C(=O)NC(C)CC)cc1OC (configuration not stated)	none
Clc1cc2cccnc2c2ncccc12	E coli growth-1 0.527
CCOc1ccc(Nc2c3ccccc3nc3ccccc23)cc1	E coli growth-1 0.516
CCOC(=O)N1CCN(C(=O)c2cn(CC)c3cc(N4CCN(C)CC4)c(F)cc3c2=O)CC1	AddAB inh 101, E coli growth-2 100 (no result: E coli growth-1, phage Ecoli inh, Tat transport)
Oc1c(CN2CCN(c3ccccn3)CC2)cc(Cl)c2cccnc12	E coli growth-1 0.53 (no result: phage Ecoli inh)
